MPTP inh: permeability transition pore inhibition. isolated mouse mitochondria, Ca2+ swelling absorbance, 30 min. inhibition, % at 10 µM. actives 1.4% (n = 360,000). AID 602449;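 active = inhibition of 50% or more, scaled per plate between neutral and stimulator controls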;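 also: 0% = DMSO wells given calcium and 100% = 1 mM EGTA wells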
SKKanGAS inh: SKKanGAS growth inhibition | S. pyogenes SKKanGAS, kanamycin growth, BacTiter-Glo, 6 h | inhibition, % at 7.5 µM | actives 1.3% (n = 300,000);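 active = mean replicate score, as percent of positive control median, at least 50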;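 also: strain carries kanamycin resistance gene driven by streptokinase promoter and grows in 40 µg/ml kanamycin; loss of luminescence reflects streptokinase promoter inhibition or plain growth inhibition; 0% = median of DMSO wells and 100% = positive control at its reference dose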
CSC inhib: cancer stem cell inhibition. cancer stem cell-like cells viability, luminescence. inhibition, % at 7.5 µM. actives 1.1% (n = 300,000). AID 2717; in the data active = inhibition above about 75%; tested in HMLE shEcad cells
Beta apoptosis: blocks beta cell apoptosis | INS-1E cytokine-induced death, ATP luminescence, 48 h; percent of positive-control rescue, neutral wells zero | protection from apoptosis, % (concentration not given with the values) | actives 0.8% (n = 300,000) | AID 435005;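 active = Every replicate reaches about 75%, or at least half do and their mean reaches it too, limit read from the data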;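 also: 0% = cytokine-treated negative control wells and 100% = positive control rescue; higher means more ATP so stronger rescue from cytokine killing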
Mdm2-MdmX inh: inhibitors of human Mdm2/MdmX interaction; O15151+Q00987; SaOS-2 split-luciferase Mdm2/MdmX complementation, luminescence; inhibition, % at 8 µM; actives 3% (n = 330,000); AID 485346;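 active = inhibition of at least 50% at 8 µM in the primary screen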
NR3A LBD binder: modulates the human NR3A ligand-binding domain; Tm shift relative to glycine control, % at 25 µM; actives 2.5% (n = 340,000); NR3A LBD differential scanning fluorimetry, Tm shift; 0% = protein alone, 100% = glycine-bound protein;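 active = melting temperature shift of at least 10% of the positive control shift, at one fixed dose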
* hit, by the source's call. Hits are enriched below; roughly 6.9% of the tested compounds scored in any of these assays.

`COc1ccc(Cl)cc1NC(=O)c1cc(-c2ccccc2O)n[nH]1` gave MPTP inh 21, SKKanGAS inh 6, CSC inhib 18, Beta apoptosis 18, Mdm2-MdmX inh 9 and NR3A LBD binder 24*.
COc1ccc(-c2c(C#Cc3ccsc3)c3cc(-c4ccc5[nH]ccc5c4)ccc3n2C)cc1 was read as MPTP inh 0, CSC inhib 9, Beta apoptosis -1, Mdm2-MdmX inh 10 and NR3A LBD binder 11*.
O=C(COC(=O)c1ccccc1O)NC(=O)NCc1ccccc1 was read as MPTP inh -2, Mdm2-MdmX inh -3 and NR3A LBD binder 0.
CC1CCN(S(=O)(=O)c2ccc(C(=O)OC(C)C(=O)N(C)C3CCCCC3)cc2)CC1 (configuration not stated) was read as MPTP inh -1, SKKanGAS inh -4, CSC inhib 5, Beta apoptosis -1, Mdm2-MdmX inh 11 and NR3A LBD binder 15*.
`CC(C)C[C@H](NC(=O)c1nc[nH]c1C(=O)NCC(=O)OC(C)(C)C)C(=O)OCc1ccccc1` gave MPTP inh 1, SKKanGAS inh 11, CSC inhib 1, Beta apoptosis -2, Mdm2-MdmX inh 9 and NR3A LBD binder -23.
For OC(c1ccccc1)(c1ccccc1)c1ncc[nH]1 the results were MPTP inh -1, SKKanGAS inh 2, CSC inhib -3, Beta apoptosis 6, Mdm2-MdmX inh 9 and NR3A LBD binder -1.
Screening Oc1ccccc1-c1nc2c3ccccc3c3ccccc3c2[nH]1 returned MPTP inh 2, SKKanGAS inh 86*, CSC inhib -3, Beta apoptosis 6 and NR3A LBD binder 37*.
`COc1ccc(NC(=O)CCNS(=O)(=O)c2ccc(Cl)c([N+](=O)[O-])c2)cc1S(N)(=O)=O` gave MPTP inh 0, SKKanGAS inh 0, CSC inhib -7, Beta apoptosis -6, Mdm2-MdmX inh 10 and NR3A LBD binder -8.
For Cc1nc2ccc(NC(=O)c3ccc(Cl)s3)cc2s1 the results were MPTP inh 0, SKKanGAS inh 2, CSC inhib 8, Beta apoptosis -2, Mdm2-MdmX inh -105 and NR3A LBD binder 27*.
`Cc1ccccc1-c1nn(-c2ccc(F)cc2F)cc1CNCCN(C)C` gave MPTP inh 25, SKKanGAS inh 15, CSC inhib -1, Beta apoptosis -3, Mdm2-MdmX inh 13 and NR3A LBD binder -1.
For Cc1ccccc1N1CCN(S(=O)(=O)c2nnc(NC(=O)c3ccco3)s2)CC1 the results were MPTP inh 4, SKKanGAS inh 51*, CSC inhib 34, Beta apoptosis 2, Mdm2-MdmX inh 20 and NR3A LBD binder 0.
For Cc1nn(CC(=O)NCc2cccs2)c(=O)c2nn(-c3ccccc3)c(C)c12 the results were MPTP inh -3, SKKanGAS inh 0, CSC inhib -7, Beta apoptosis 5, Mdm2-MdmX inh 1 and NR3A LBD binder -2.
Screening FC(F)Oc1ccc(C2=Nn3c(nnc3-c3ccccc3Cl)SC2)cc1OCC1CC1 returned MPTP inh 3, Beta apoptosis 9, Mdm2-MdmX inh -8 and NR3A LBD binder -2.
`COc1ccc(CCC(=O)Nc2ccc(S(=O)(=O)N3CCOCC3)cc2)cc1` gave MPTP inh 0, SKKanGAS inh 2, CSC inhib 6, Beta apoptosis -3, Mdm2-MdmX inh -16 and NR3A LBD binder 20*.
Screening Cc1cccc(C(=O)Nc2ccc(C(=O)N/N=C/c3cccnc3)cc2)c1 returned MPTP inh 1, SKKanGAS inh 15, CSC inhib -6, Beta apoptosis -7, Mdm2-MdmX inh 20 and NR3A LBD binder -8.
Cc1cc(NCCN2CCOCC2)n2ncc(-c3ccccc3)c2n1 was read as MPTP inh -3, SKKanGAS inh -14, CSC inhib 2, Beta apoptosis -7, Mdm2-MdmX inh -71 and NR3A LBD binder 13*.
Cc1ccc(NC(=O)CSC2=NN3CCCC(=O)N=C3S2)cc1Cl was read as MPTP inh 1, SKKanGAS inh 5, Beta apoptosis -5, Mdm2-MdmX inh 8 and NR3A LBD binder -1.

Compound activity as filed in PubChem.
